Screen size: about 210,000 compounds; about 5,900 (2.8%) were called active. Roughly 5% stayed inconclusive and do not appear here. The sample holds actives, similar compounds and a random draw of the others, so the mix is not that of the screen. The call rests on the fitted dose curve; in most records, active means well fitted activation curve with a large enough effect; inconclusive means small, poorly fitted or top-dose-only effect; inactive means no such curve, though single readings can be large or run the other way.
Test: qHTS Assay for Enhancers of SMN2 Splice Variant Expression; further: nearly all actives have a fitted effect of over 55% in size; on activity change, positive = activation: % of control where 0% means no effect
Settings: HEK293 SMN2-luciferase splicing reporter, luminescence, 30-36 h; series mostly up to 46.1 µM; activity change, positive = activation: at the top concentration
Summary of the method: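 HEK293 cells carry an SMN2 minigene-luciferase reporter in which exon 7 inclusion puts luciferase in frame. Cells were seeded at 2000 cells/well, attached for 10-12 hours, then exposed to compounds for 30-36 hours at 37C before ONE-Glo luminescence.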
Potency means the concentration at half of the fitted maximal effect.

Row | Compound | activity change, positive = activation | Potency
1 | CCCS(=O)(=O)c1c(Nc2ccccc2C)sc(C(=O)c2ccccc2)c1N | -28.1% (inactive) | 
2 | Cc1cc(-c2n[nH]c(=S)n2/N=C/C(Br)=C/c2ccccc2)n[nH]1 | -19.9% (inactive) | 
3 | COc1c(Cl)cc(C(=O)Nc2ccc(Cl)cn2)cc1Cl | 20.7% (inactive) | 
4 | CCOc1ccc(CNCCSc2nnnn2C)cc1 | -10.5% (inactive) | 
5 | Cc1cc(/C=C2/C(=N)N3C(=NC2=O)SN=C3S(C)(=O)=O)c(C)n1-c1ccccc1 |  | 15.8 µM (active)
6 | COc1ccccc1NC(=O)CSc1oc(-c2ccco2)nc1S(=O)(=O)c1ccc(Br)cc1 | 2.03% (inactive) | 
7 | CC(C)Cn1c(=O)c2ccccc2n2c(CCC(=O)N3CCN(c4cccc(Cl)c4)CC3)nnc12 | -5.96% (inactive) | 
8 | CCOC(=O)c1c(NC(=O)CSc2cn(CCNC(=O)c3cccc(C(F)(F)F)c3)c3ccccc23)sc2c1CCC2 | 12.3% (inactive) | 
9 | CCc1ccc(NC2Nc3cc(C)nn3S2)cc1 (stereo not drawn) |  | 11.2 µM (active)
10 | CCOc1c(CNCc2ccc(C(=O)O)cc2)cccc1OC | 0.734% (inactive) | 
11 | Cn1c(=O)c2c(nc(Oc3ccc(C#N)cc3)n2Cc2ccc(Cl)cc2Cl)n(C)c1=O | -11.5% (inactive) | 
12 | Cc1cccc(NC(=O)CSc2nnc(CNC(=O)c3cccc(C)c3)n2-c2ccccc2)c1 | -32.5% (inactive) | 
13 | O=C(NC1CC1)c1cccc(Br)c1 | -9.53% (inactive) | 
14 | CC(=O)OC(C(=O)NC1CCCCC1)c1ccccc1 (stereo not drawn) | 8.55% (inactive) | 
15 | COc1ccc2nc(/N=C(\N)NC(=O)Nc3ccccc3)nc(C)c2c1 | -13.2% (inactive) | 
16 | Cc1c(C(N)=O)sc2ncn(CCOc3ccccc3)c(=O)c12 | 4.68% (inactive) | 
17 | O=C(NCCOc1ccccc1)c1ccccc1 |  | 12.6 µM (active)
18 | O=C(O)CCCCc1nc2ccccc2s1 | 11.6% (inactive) | 
19 | O=C(Nc1ccc2oc(-c3ccc(O)c(Br)c3)nc2c1)c1cc2ccccc2o1 | 1.87% (inactive) | 
20 | NC(=O)Cc1nc2scc(-c3ccc(Cl)cc3)c2c(=O)[nH]1 | -24.1% (inactive) | 
21 | CCc1ccc(C2CC(=O)c3c([nH]c(C(=O)OCc4ccc(C)cc4)c3C)C2)cc1 (stereo not drawn) | 6.39% (inactive) | 
22 | S=C(NCc1ccc2c(c1)OCO2)NCc1ccco1 | 0.358% (inactive) | 
23 | O=C(NCc1ccccc1)c1cc(-c2cccc(Cl)c2)on1 | 0.862% (inactive) | 
24 | Cc1ccc(Cn2ccc(NC(=O)c3cc(C(C)C)on3)n2)cc1 | 6.87% (inactive) | 
25 | Cc1ccc(-n2nc(C)c(/C=N/NC(=O)c3cccs3)c2Cl)cc1 | 20.2% (inactive) | 
26 | CCOC(=O)c1ccc(NC2=CC(c3ccc(OCC)cc3)N(c3ccc(C(=O)OCC)cc3)C2=O)cc1 (stereo not drawn) | 6.6% (inactive) | 

Row | Compound | activity change, positive = activation | Potency
27 | O=C(Cn1nc(C(F)(F)F)c2c1CCC2)NCc1ccc(F)cc1 | -17.5% (inactive) | 
28 | COc1cccc(C(=O)NC2=NC(c3ccc(N(C)C)cc3)CC(=O)N2)c1 (stereo not drawn) | -5.38% (inactive) | 
29 | c1ccc2[nH]c(-c3nc4ccccc4[nH]3)nc2c1 |  | 7.94 µM (active)
30 | O=C(Nc1nnc(CCc2ccccc2)s1)C1CCCO1 (stereo not drawn) | 49.4% (inactive) | 
31 | CCOC(=O)c1cc2c(=O)n3ccccc3nc2n(CC2CCCO2)c1=NC(=O)c1ccccc1Br (stereo not drawn) | 3.82% (inactive) | 
32 | CC(C)Cn1c(C2CC(=O)N(c3ccccc3Cl)C2)nc2ccccc21 (stereo not drawn) | -18.1% (inactive) | 
33 | COc1ccc(C2(Nc3cccc(F)c3)C(=O)c3ccccc3C2=O)cc1 | 10.5% (inactive) | 
34 | COc1ccccc1Cc1nc(-c2ccc(C)cc2)no1 | -16.6% (inactive) | 
35 | CCCCC12CN3CC(C)(CN(C1)C3c1ccc(O)c(OC)c1)C2=O (stereo not drawn) | 1.53% (inactive) | 
36 | CCOC(=O)Cc1ccc(NC(=O)Nc2c[nH]c(=O)[nH]c2=O)cc1 | -3.88% (inactive) | 
37 | Cc1cc(C)cc(NC(=O)Cc2csc(C)n2)c1 | -8.87% (inactive) | 
38 | Cc1cccc(N2CCN(C(=O)c3ccc4c(c3)CCN4S(=O)(=O)c3ccccc3)CC2)c1C | -31.7% (inactive) | 
39 | COc1ccc(C(=O)Nc2ccc(S(=O)(=O)NC(C)C)cc2)cc1 | -6.41% (inactive) | 
40 | O=C(Nc1ccc(Br)cn1)c1ccc([N+](=O)[O-])cc1Cl |  | 7.08 µM (active)
41 | CCOC(=O)CSc1nnc(-c2cccc(Br)c2)o1 | -5.07% (inactive) | 
42 | Cc1cc(O)cc(O)c1C(=O)Cc1cnn(-c2ccccc2)c1 | -16.1% (inactive) | 
43 | COc1ccc(CCNC(=O)c2cc(-c3ccc4c(c3)OCO4)on2)cc1OC | 1.05% (inactive) | 
44 | O=C(Nc1ccc(Br)cn1)c1ccc([N+](=O)[O-])o1 | 9.38% (inactive) | 
45 | Cc1ccc(NC(=O)NC(=O)CSc2nnc(-c3ccc(OC(F)F)cc3)n2N)c(C)c1 | -13.8% (inactive) | 
46 | COc1ccc(C2COC(=O)C2=N)c(NC(=O)c2ccccc2)c1 (stereo not drawn) | 9.6% (inactive) | 
47 | COc1ccc(C)cc1Nc1nc(-c2c(C)[nH]c3ccccc23)cs1 | 14% (inactive) | 
48 | O=C(OC1CCOC1=O)c1ccc(-c2nc3ccccc3s2)s1 (stereo not drawn) |  | 12.6 µM (active)
49 | CCc1ccc(S(=O)(=O)Nc2cc3c(C(=O)OCc4ccccc4)c(C)oc3c3ccccc23)cc1 | -8.12% (inactive) | 
50 | O=C(/C=C/c1ccc2c(c1)OCO2)NCc1ccc(F)cc1 | 1.74% (inactive) | 
51 | O=C(/C=C/c1cnc2ccccc2n1)NC1CCCCCC1 |  | 11.2 µM (active)
52 | CCc1cccc(NC(=O)CSc2nccn2C)c1 | 16.9% (inactive) | 

Row | Compound | activity change, positive = activation | Potency
53 | COc1ccc(NC(=O)C2CCCN(S(=O)(=O)c3c(C)[nH]c(=O)[nH]c3=O)C2)c(OC)c1 (stereo not drawn) | 7.41% (inactive) | 
54 | O=C(Cc1ccc(F)cc1)N/N=C/c1ccc2c(c1)OCO2 |  | 12.6 µM (active)
55 | CSc1ccc(C#N)cc1NC(=O)c1cccc(Cl)c1 | 12.8% (inactive) | 
56 | CCOC(=O)c1ccc(-c2ccc(/C=C(\C#N)C(=O)Nc3ccc(OCC)cc3)o2)cc1 | -11.3% (inactive) | 
57 | CCCN(CCC)c1ccc(C(O)c2nnc(-c3ccccc3)o2)cc1 (stereo not drawn) | -65.9% (inactive) | 
58 | O=C(c1cccc2ccccc12)N1CCN(c2ccccc2F)CC1 | -6.5% (inactive) | 
59 | Cc1nn2cc(-c3ccc(Cl)cc3)cnc2c1Br |  | 3.55 µM (active)
60 | CCOc1ccc(CCNC(=O)c2cc3c(=O)n(C)c4ccccc4c3n2C)cc1 | 14.5% (inactive) | 
61 | C=C(C)CSc1nnc(-c2ccc(C)cc2)n1N |  | 8.91 µM (active)
62 | CC(=C/c1ccccc1)/C=N/NC(=O)c1cc(C)oc1C |  | 15.8 µM (active)
63 | O=C(NCc1ccccc1Cl)c1csc2c1CCCCC2 | 5.72% (inactive) | 
64 | COc1ccc(NC(=O)CC2COc3ccccc3O2)c(OC)c1 (stereo not drawn) | -9.35% (inactive) | 
65 | CCN(CC)C(=O)CSc1ncnc2c1cnn2-c1ccccc1 | 27.2% (inactive) | 
66 | O=c1c(-c2ccccc2)coc2cc(O)ccc12 |  | 22.4 µM (active)
67 | O=C(CCCCn1c(=O)c2ccccc2n(CC(=O)Nc2cccc(C(F)(F)F)c2)c1=O)NCc1ccc2c(c1)OCO2 | 1.27% (inactive) | 
68 | COc1ccc(-c2csc(NC(=O)CCCc3cccs3)n2)cc1 | -8.51% (inactive) | 
69 | O=C(CSc1nnc2ccccn12)c1ccccc1 |  | 12.6 µM (active)
70 | CCc1ccc(NC(=O)N2CCN(c3ccccc3)CC2)cc1 | 1.4% (inactive) | 
71 | CCN(C(=O)Cn1cc(S(=O)(=O)N2CCN(c3ccccc3F)CC2)c2ccccc2c1=O)c1ccc(C)c(C)c1 | 7.16% (inactive) | 
72 | CCn1c(SCc2ccccc2)nc2c(c1=O)SCC2 | -18.9% (inactive) | 
73 | O=C(CCCn1c(SCC(=O)c2ccc(F)cc2)nc2ccccc2c1=O)NCc1ccco1 | -22% (inactive) | 
74 | CCCCOc1ccc(-c2nnc(-c3ccco3)o2)cc1 |  | 14.1 µM (active)
75 | Cc1cc(C)cc(NS(=O)(=O)c2ccc3[nH]cc(C(=O)N4CCCCC4)c(=O)c3c2)c1 | 0.685% (inactive) | 
76 | CCS(=O)(=O)N1Cc2ccccc2CC1C(=O)Nc1nc2ccc(F)cc2s1 (stereo not drawn) |  | 14.1 µM (active)
77 | CCn1c(SCC(=O)Nc2nccs2)nnc1-c1ccncc1 | -5.81% (inactive) | 
78 | CCc1nc2nc(C)cc(Nc3ccc(F)c(Cl)c3)n2n1 | -8.09% (inactive) | 

Row | Compound | activity change, positive = activation | Potency
79 | COc1ccc(C/C(C)=N/NC(=O)c2cc(C)oc2C)cc1 | -0.732% (inactive) | 
80 | Cc1cc(N2CCCC2)n2nc(C)c(-c3ccccc3)c2n1 |  | 11.2 µM (active)
81 | COC(=O)N1C(/C=C/C=C/c2ccc(OC)cc2)=Cc2ccccc2C1CC(C)=O (stereo not drawn) | -7.94% [at 9.22 µM] (inactive) | 
82 | O=C(Cn1c(=O)n(Cc2cccs2)c(=O)c2cccnc21)Nc1ccc(F)cc1 | 0.241% (inactive) | 
83 | CN(c1ccc(C(=O)NCCC2=CCCCC2)cc1)S(C)(=O)=O |  | 11.2 µM (active)
84 | COc1ccc(NC(=O)c2ccc3oc(=O)c(S(=O)(=O)c4ccc(F)cc4)cc3c2)c(OC)c1 | 1.42% (inactive) | 
85 | CS(=O)(=O)c1ccc2c(c1)SC1=NC(=O)/C(=C/c3ccco3)C(=N)N12 | 9.12% (inactive) | 
86 | COc1ccc(CNC(=O)CS(=O)Cc2nc(-c3cccc(C)c3)oc2C)cc1 (stereo not drawn) | -5.97% (inactive) | 
87 | COc1ccc2nc(Nc3nc(-c4cc5ccccc5oc4=O)cs3)sc2c1 | 4.66% (inactive) | 
88 | CC(=O)c1sc(N/N=C\c2ccc(C)cc2)nc1C |  | 10 µM (active)
89 | O=C(Nc1nc(-c2ccc(-c3ccccc3)cc2)cs1)c1cnccn1 | -28.6% (inactive) | 
90 | O=c1c2cccnc2n(Cc2cccc(F)c2)c(=O)n1Cc1ccccc1Cl | 2.72% (inactive) | 
91 | COc1ccc(C)cc1-n1c(-c2ccc(C)cc2)cc2c1CC(C)(C)CC2=O | 10.6% (inactive) | 
92 | O=C(Cc1ccccc1)NNC(=O)C1CCN(c2ncccn2)CC1 | 4.38% (inactive) | 
93 | Cc1nnc(SCC(=O)N2CCc3ccccc32)n1-c1ccccc1 | -11.7% (inactive) | 
94 | CCNC(=O)N1CCNC(=O)C1CC(=O)Nc1ccc(C(=O)OCC)cc1 (stereo not drawn) | -30.7% (inactive) | 
95 | Cn1c(=O)c2c(-c3ccccc3Br)n(Cc3ccccc3)cc2n(C)c1=O | -0.398% (inactive) | 
96 | CCOC(=O)c1ccc(NC(=O)Cn2c(=O)n(-c3ccc(C)cc3)c(=O)c3c2cnn3C)cc1 | -2.66% (inactive) | 
97 | Cc1cccc(CSc2ccc(-c3cccs3)nn2)c1 |  | 20 µM (active)
98 | CCOc1ccc(-c2nnc(-c3ccco3)o2)cc1 |  | 1.12 µM (active)
99 | O=C(Nc1nnc(SCc2ccccc2)s1)c1ccco1 | 39.9% (inactive) | 
100 | COc1ccc(CNC(=O)c2ccc(NC(=O)N3CC4CCCN4c4ccccc43)cc2)cc1 (stereo not drawn) | -6.58% (inactive) | 
101 | O=c1c(-c2ccccc2)coc2c(CN3CCOCC3)c(O)ccc12 | -18.2% (inactive) | 
102 | CCCCOc1ccc(CN2C(=O)C(=O)c3cc(Br)cc(C)c32)cc1OC | -33.5% (inactive) | 
103 | O=C(c1ccc2c(c1)N(Cc1ccc(Cl)cc1)C(=O)c1ccccc1S2(=O)=O)N1CCCCC1 | -11.6% (inactive) | 

From PubChem BioAssay AID1458 (National Center for Advancing Translational Sciences (NCATS), 2008)
